The panel holds about 79,000 compounds, 15% with a hit somewhere; the sample as a whole holds those more often. Cut-off read from the data, not from the text of the source: active = growth inhibition above about 70%; inactive = the rest.
Columns and labels:
[1] = NCI Yeast Anticancer Drug Screen. Data for the rad50 strain (AID 155);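 note: 0% = growth of vehicle-only cultures of the same strain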; details: S. cerevisiae rad50 strain growth inhibition; at 50.0 µM; stronger effect = higher value
Method in brief: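 Readout: growth inhibition relative to vehicle-treated cultures. Compound exposure was carried out in a genetically defined yeast strain deficient in DNA damage repair.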

[2] = NCI Yeast Anticancer Drug Screen. Data for the mec2-1 strain (AID 157); details: S. cerevisiae mec2-1 strain, at 50.0 µM, stronger effect = higher value
Method in brief: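 Compounds were applied to mec2-1 yeast cells. Their growth was then compared with that of vehicle-treated cultures to give growth inhibition.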

[3] = NCI Yeast Anticancer Drug Screen. Data for the sgs1 mgt1 strain (AID 161);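 note: 0% = growth of cultures given vehicle only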; details: S. cerevisiae sgs1 mgt1 strain, at 50.0 µM, stronger effect = higher value
Method in brief: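 Compounds are added to genetically altered yeast, and growth is compared with cultures given vehicle alone to give percent inhibition.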

[4] = NCI Yeast Anticancer Drug Screen. Data for the cln2 rad14 strain (AID 165);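 note: 0% = growth equal to vehicle treated cultures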; details: S. cerevisiae cln2 rad14 strain, at 50.0 µM, stronger effect = higher value
Method in brief: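 Strain: cln2 rad14 yeast, altered in cell cycle control and DNA damage repair. Read-out: growth inhibition vs vehicle.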

[5] = NCI Yeast Anticancer Drug Screen. Data for the bub3 strain (AID 167); details: S. cerevisiae bub3 mutant strain, at 50.0 µM, stronger effect = higher value
Method in brief: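 Readout: yeast growth inhibition, expressed relative to vehicle-only wells. The test organism is a mutant strain from a panel with lesions in DNA repair or checkpoint genes.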

[6] = NCI Yeast Anticancer Drug Screen. Data for the mlh1 rad18 strain (AID 175); details: S. cerevisiae mlh1 rad18 strain growth inhibition; at 50.0 µM; stronger effect = higher value
Method in brief: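 A repair-deficient yeast strain is exposed to test compound, and growth is scored relative to vehicle-treated controls.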

Measured: growth inhibition

COc1ccc(C(=O)c2ccccc2C)cc1OC
inactive: [1] 1.65% | [2] 0.1% | [3] -1.15% | [4] 28.1% | [5] 36.5% | [6] 0.15%

CCN(CC)CC1CO1 (stereo not given)
inactive: [1] -8.15% | [2] -12.1% | [3] 3.35% | [4] -3.5% | [5] -11.7% | [6] 9.2%

CCOC(=O)c1nc2ccccc2nc1NCc1ccc(OC)c(OC)c1
inactive: [1] 0.65% | [2] 13.1% | [3] -7.75% | [4] 19.7% | [5] -0.05% | [6] -11.4%

Nc1ccc([N+](=O)[O-])c(F)c1
inactive: [1] -6.05% | [2] -6.8% | [3] -3.25% | [4] -11.8% | [5] 10.1% | [6] 9.15%

Clc1ccc(OCCSCCOc2ccc(Cl)cc2)cc1
inactive: [1] 8.85% | [2] -17.8% | [3] 12.5% | [4] -22.1% | [5] 0.9% | [6] 2.35%

CSC1(C)C(=O)Nc2ccccc21 (stereo not given)
inactive: [1] -4.15% | [2] -9.65% | [3] -0.35% | [4] -20.8% | [5] -36.3% | [6] 3.6%

CC(/C=C1\N=C(c2ccccc2)OC1=O)=C\c1ccccc1
inactive: [1] -40% | [2] -22.1% | [3] -33.5% | [4] 9.2% | [5] -35.4% | [6] -28.9%

COc1ccc(/C=N/n2cnc3c(c2=O)SC(=C(C#N)C#N)N3c2ccccc2)cc1
inactive: [1] -5.4% | [2] -35.5% | [3] -15.6% | [4] -16.1% | [5] -19.5% | [6] -41%

Fc1ccc(CSc2cnnc(SCc3ccc(F)cc3)c2SCc2ccc(F)cc2)cc1
inactive: [1] -23.2% | [2] 2.75% | [3] -20.2% | [4] -21.9% | [5] -13.9% | [6] -34.7%

CCCCCC(=O)Nc1cc(N)cc(C(=O)O)c1
inactive: [1] 4.25% | [2] 9.25% | [3] 9.5% | [4] -9.6% | [5] 0.1% | [6] -14.3%

CC(=O)N1C(Nc2nccs2)CCN1c1ccccc1 (stereo not given)
inactive: [1] -43.8% | [2] -64.5% | [3] -21% | [4] 3.1% | [5] -6.75% | [6] -34.2%

COc1ccc(Cl)cc1NC(=O)Nc1ccc(S(N)(=O)=O)cc1
inactive: [1] 9.7% | [2] 8% | [3] 4.85% | [4] 18.1% | [5] 19.1% | [6] 9.65%

CC(C)[C@@]12O[C@@H]1CC13OC1[C@@H](O)CC[C@@]32O (stereo not given in full)
inactive: [1] -16.6% | [2] -1.05% | [3] -2.8% | [4] -27.9% | [5] -6.25% | [6] -20.8%

O=C(NC(=O)c1ccccc1)OC(c1ccccc1)C1CO1 (stereo not given)
inactive: [1] -0.7% | [2] 9.65% | [3] 11.4% | [4] 8.55% | [5] -34.1% | [6] 18.8%

Cc1ccc(C(=O)c2ccccc2)cc1
inactive: [1] 26.1% | [2] 23.5% | [3] -11.8% | [4] -8.75% | [5] -0.6% | [6] -1.7%

C/C(C/C(C)=N/C(N)=S)=N\C(N)=S
inactive: [1] -37.5% | [2] -23.1% | [3] -15.8% | [4] -12.4% | [5] 0.15% | [6] -13.5%

CCCN(CCCC(NC(C)=O)C(=O)NCc1ccccc1)C(=O)N(C)N=O (stereo not given)
inactive: [1] -21.1% | [2] -24.8% | [3] -4.25% | [4] 19.9% | [5] -14.8% | [6] -11.9%

N#CC(C(=O)CCC(=O)Nc1ccc(Cl)c(Cl)c1)c1ccc(Cl)cc1 (stereo not given)
inactive: [1] -12.9% | [2] -29.9% | [3] 18.1% | [4] 15.4% | [5] 8.4% | [6] -2.2%

CCCc1nc2ccccc2c(=O)n1/N=C/c1ccc(Cl)cc1Cl
inactive: [1] -11.7% | [2] 0.4% | [3] 0.05% | [4] 3% | [5] -3.45% | [6] -3.4%

COc1ccc(N2C=Nn3c(nc4sc(C)c(C)c4c3=O)C2)cc1
inactive: [1] 7% | [2] 12.9% | [3] 20.9% | [4] -12.3% | [5] 12.9% | [6] -1%

Reference: PubChem BioAssay (NCI)
